Here are results for three molecules from PubChem BioAssay (NCATS).

Test [1] has as its target Cytochrome P450 1A2 (Homo sapiens) (UniProt P05177). Description: p450-cyp1a2 (AID 410; calls by dose curve; also: potency is read from the fitted curve at half-maximal effect;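 as to activity change, negative = inhibition: -100% = full effect of reference inhibitor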). In a few lines: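 Luminescent demethylation readout: Luciferin-ME (100uM, equal to Km) turned over by 20nM CYP1A2 for 60 min at room temperature after NADPH regeneration addition, following 10 min compound preincubation. Normalization used 57 uM furafylline as full inhibition.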
A short description of test [2]: Stat Signaling Pathway (AID 446; active = well fitted curve in either direction with a large enough effect, not every such curve was filed as active;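 also: ME-180 cervical cancer cells given 40 pM IL-6 alongside compound; SIE-controlled beta-lactamase reporter measured as 460/530 nm FRET emission ratio; % is scaled to controls: 0 for no effect and ±100 for the full control effect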). To be noted: ME-180 (cervical carcinoma) SIE beta-lactamase reporter, IL-6 stimulated, 5 h. In a few lines: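 Compound effects on IL-6-induced STAT reporter activity were measured in ME-180 cells. After overnight culture, cells were co-treated with 40 pM IL-6 for 5 hrs before beta-lactamase substrate loading at room temperature.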
The target of test [3] is Glucocorticoid receptor (Homo sapiens) (UniProt P04150). Description: GR-GFP Redistribution (AID 450;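 active = compounds whose dose series gives a full or clear partial fitted curve of increased nuclear translocation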; also: potency is read from the fitted curve at half-maximal effect).
Test [4] shares this target. Description: GR-EFC Redistribution (AID 451; calls by dose curve; also: potency is read from the fitted curve at half-maximal effect). To be noted: CHO-K1 GR-EFC translocation, beta-gal luminescence, 2 h. The procedure, abridged: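 CHO-K1 cells expressing nuclear EA and GR-ED fragments of b-gal; compounds titrated up to 46 uM final, 2 h at 37 C. GR nuclear translocation read as complemented b-gal luminescence after 1 h RT detection.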
Test [5] deals with Guanine nucleotide-binding protein G(i) subunit alpha-1 (Homo sapiens) (UniProt P63096). Put plainly: qHTS Assay for Inhibitors of RGS12 GoLoco Motif Activity (Green Fluorophore) (AID 879).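 Also: 0% = labeled peptide with Gαi1 and full inhibition = labeled peptide alone without protein; negative values mean loss of peptide binding seen as reduced polarization.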 The procedure, abridged:
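A drop in FITC polarization marked displacement of the FITC-tagged RGS12 GoLoco peptide (10 nM) from Gαi1 (50 nM). Compounds were incubated 10 min at room temperature in Tris pH 7.5 buffer containing 150 mM NaCl, 0.1 mM GDP and 0.05% NP40; unlabeled peptide titration served as control.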
A general note: In qHTS, concentration-response curves come from the screen itself.

Test [6] deals with Cytochrome P450 3A4 (Homo sapiens) (UniProt P08684). Description: qHTS Assay for Activators of Cytochrome P450 3A4 (AID 885). Also: nearly all actives have a fitted effect of over 65% in size. In a few lines:
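CYP3A4 activity: Luciferin-PPXE O-dealkylation, 25uM substrate, 200mM KPO4, RT throughout. Read-out is luciferase luminescence; higher values reflect activation.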

In test [7] the target is Cytochrome P450 2D6 (Homo sapiens) (UniProt P10635). Description: qHTS Assay for Inhibitors and Substrates of Cytochrome P450 2D6 (AID 891). Also: potency is read from the fitted curve at half-maximal effect; nearly all actives have a fitted effect of over 60% in size. In a few lines: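 Luminescent read-out of luciferin formed by 5 nM human CYP2D6 demethylating 30 uM Luciferin-ME EGE (Km level) over 60 min at room temperature after NADPH regeneration addition. Data normalized to full inhibition by 1.43 uM quinidine.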

Test [8] concerns the target Muscarinic acetylcholine receptor M1 (Rattus norvegicus) (UniProt P08482). Put plainly: qHTS Assay for Antagonists of Acetylcholine Muscarinic M1 Receptor: Measurement of IP-One Response (AID 944). Also: nearly all actives have a fitted effect of over 75% in size. Also: potency is read from the fitted curve at half-maximal effect. The procedure, abridged:
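IP1 accumulation measured via TR-FRET between d2-IP1 and Eu-cryptate anti-IP1 antibody after carbachol (200 nM, EC80) stimulation for 30 min; rat M1-transfected CHO cells received compound 10 min before agonist.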

Test [9] deals with Pyruvate kinase (Leishmania mexicana) (UniProt Q27686). Put plainly: qHTS Validation Assay for Inhibitors of Leishmania Mexicana Pyruvate Kinase (AID 945).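 Also: 0% = DMSO only neutral control wells.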 The procedure, abridged: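 Mutant LmPYK (E451W), 0.2 nM, plus 0.5 mM PEP and 0.1 mM ADP in 50 mM imidazole pH 7.2 containing 0.01% Tween 20 and 0.05% BSA. Incubated 1 h at room temperature; luminescence via PKLight, normalized to DMSO.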

Test [10] concerns the target Pyruvate kinase PKM (Homo sapiens) (UniProt P14618). Description: qHTS Assay for Activators of Human Muscle Pyruvate Kinase (AID 954; active = well fitted curve in the direction sought with a large enough effect, not every such curve was filed as active;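 also: 0% = uninhibited enzyme and -100% = no enzyme or full thiadiazolimine inhibition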). In a few lines:
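A coupled luminescent readout tracked ATP made from ADP by purified PKM2. Final conditions included 0.1 nM enzyme, PEP and ADP at 0.5 and 0.1 mM, pH 7.2 imidazole buffer with BSA, and a one-hour room-temperature reaction.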

The target in test [11] is Alpha-galactosidase A (Homo sapiens) (UniProt P06280). Description: Counterscreen for Glucocerebrosidase Inhibitors: qHTS Assay for Human alpha-Galactosidase at pH 4.5 (AID 992). Also: 0% is about no effect. In a few lines: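 Citrate buffer pH 4.5, Tween-20 0.005%. Enzyme 2 nM, substrate 80 uM, 20 min RT. Stop pH 10. Fluorescence Ex 365/Em 440. AC50 by Hill fit.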
Test [12] addresses alpha-glucosidase (Oryza sativa, rice) (UniProt Q653V4). Description: Counterscreen for Glucocerebrosidase Inhibitors: qHTS Assay for Rice alpha-Glucosidase at pH 5.0 (AID 997).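 Also: 0% = full activity with enzyme and -100% = basal without enzyme.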 In a few lines: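 Endpoint fluorogenic assay at pH 5.0: compounds (0.7 nM to 77 uM) titrated against 4 nM rice enzyme and 400 uM 4-MU-alpha-glucoside for 20 min at room temperature; NaOH/glycine stop, read ex 365/em 440 nm, Hill-fitted AC50.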

A short description of test [13]: NFAT Signaling Pathway (AID 444; active = well fitted curve in either direction with a large enough effect, not every such curve was filed as active;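 also: carbachol stimulus at about its EC50 of 1 µM final; % is scaled to controls: 0 for no effect and ±100 for the full control effect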). To be noted: Jurkat NFAT-bla M1, carbachol, beta-lactamase ratio, 5 h; at 17.2 µM (top of the series) unless noted. In a few lines: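 Jurkat cells with NFAT-driven β-lactamase reporter and co-expressed M1 receptor, stimulated with carbachol (final 1 uM, ~EC50), compound titration, 5 h at 37 °C. CCF4 loaded 1 h at RT; 460/530 nm ratio gave %activity and AC50.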

The target in test [14] is Mitogen-activated protein kinase 10 (Mus musculus) (UniProt Q61831). Description: JNK3 AlphaScreen Assay (AID 530; active = well fitted curve in either direction with a large enough effect, not every such curve was filed as active;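 also: kinase came from lysate of stimulated human HepG2 cells; signal reports phosphorylation of biotinylated GST-cJun 1-79 at Ser73 with 10 µM ATP; % is scaled to controls: 0 for no effect and ±100 for the full control effect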). In a few lines:
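Activity was read by AlphaScreen after JNK3-containing HepG2 lysate (cytokine pre-activated) phosphorylated biotinylated GST-cJun with 10 uM ATP at room temperature. Phospho-Ser73 cJun antibody with Protein-A acceptor beads provided detection.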
Background: Bead proximity is the source of the signal in Alpha formats.

Test [15] concerns the target 3',5'-cyclic-AMP phosphodiesterase 4B (Homo sapiens) (UniProt Q07343). Put plainly: qHTS Assay for Inhibitors of PDE-IV (AID 607; active = well fitted activation curve with a large enough effect in the main read-out, with a control signal flat, not every such curve was filed as active; also: % of control where 0% means no effect). The procedure, abridged:
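ACTOne HEK293 cells carry a modified cAMP-gated CNG channel and express endogenous PDE4; plated 1000 cells/well, compounds up to 22.9 uM final. Membrane-potential dye fluorescence (ex 535/em 590) was read; parental cells received 10 uM forskolin + 100 uM RO 20-1724.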

Test [16] is described as follows: qHTS Assay for Identification of Small Molecule Agonists for Thrombopoietin (TPO) Signaling Pathway (AID 917). Also: % is scaled to controls: 0 for no effect and ±100 for the full control effect. The procedure, abridged:
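Luciferase reporter (Glycoprotein IIb promoter) in IL-3-deprived Ba/F3 cells carrying human TPO receptor; compounds co-added with 26 pM TPO, incubated 24 h, 37 C. Steadylite luminescence measured after 10 min.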

Test [17] concerns the target Cytochrome P450 2C9 (Homo sapiens) (UniProt P11712). Put plainly: qHTS Assay for Inhibitors and Substrates of Cytochrome P450 2C9 (AID 883). Also: potency is read from the fitted curve at half-maximal effect; nearly all actives have a fitted effect of over 60% in size. In a few lines: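 10nM CYP2C9 + 100uM Luciferin-H (=KM), 25mM KPO4; cpd 10 min 37C; NADPH regen, 60 min 37C; stop/detect with P450 Glo-Buffer 20 min; luminescence. Norm. to 57uM sulphaphenazole as full inhibition.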
Test [18] is described as follows: qHTS Assay for Identification of Small Molecule Antagonists for NFkB Signaling Pathway (AID 895; active = well fitted inhibition curve with a large enough effect in the signal ratio, with a control signal flat, not every such curve was filed as active; the % refers to the signal ratio; also: % is scaled to controls: 0 for no effect and ±100 for the full control effect). In a few lines:
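ME-180 NFkB-bla cells (beta-lactamase under NFkB response element), plated overnight, treated with compound then 10 pM TNF alpha (about EC50) for 5 hrs at 37 C. LiveBLAzer FRET read at 460/530 nm emission, 405 nm excitation.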

SMILES strings stand for the structures. Unmarked numbers belong to inactive results. Inconclusive results are not listed. Activity calls are given as the source filed them. Unless noted, calls follow the shape of the dose curve; as a rule, active = well fitted curve in the direction sought with a large enough effect; inconclusive = small, poorly fitted or top-dose-only effect, or another doubt; inactive = no such curve, though single readings can be large; an effect the other way counts as inactive or inconclusive.

Sequence of Pyruvate kinase (Leishmania mexicana) (Q27686 2-499 E452W): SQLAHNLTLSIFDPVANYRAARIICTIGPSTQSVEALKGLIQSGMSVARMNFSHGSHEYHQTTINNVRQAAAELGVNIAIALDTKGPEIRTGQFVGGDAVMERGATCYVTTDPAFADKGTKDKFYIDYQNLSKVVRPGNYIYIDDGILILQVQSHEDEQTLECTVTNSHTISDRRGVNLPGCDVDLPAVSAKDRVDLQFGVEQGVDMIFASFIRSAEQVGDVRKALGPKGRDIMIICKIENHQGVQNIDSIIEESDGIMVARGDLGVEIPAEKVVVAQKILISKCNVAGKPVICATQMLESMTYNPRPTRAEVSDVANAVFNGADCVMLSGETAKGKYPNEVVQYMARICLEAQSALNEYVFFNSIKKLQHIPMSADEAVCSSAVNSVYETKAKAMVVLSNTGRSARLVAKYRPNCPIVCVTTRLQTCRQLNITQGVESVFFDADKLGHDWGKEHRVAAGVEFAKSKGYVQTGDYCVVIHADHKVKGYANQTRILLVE
Sequence of Alpha-galactosidase A (Homo sapiens) (P06280 whole entry, looked up): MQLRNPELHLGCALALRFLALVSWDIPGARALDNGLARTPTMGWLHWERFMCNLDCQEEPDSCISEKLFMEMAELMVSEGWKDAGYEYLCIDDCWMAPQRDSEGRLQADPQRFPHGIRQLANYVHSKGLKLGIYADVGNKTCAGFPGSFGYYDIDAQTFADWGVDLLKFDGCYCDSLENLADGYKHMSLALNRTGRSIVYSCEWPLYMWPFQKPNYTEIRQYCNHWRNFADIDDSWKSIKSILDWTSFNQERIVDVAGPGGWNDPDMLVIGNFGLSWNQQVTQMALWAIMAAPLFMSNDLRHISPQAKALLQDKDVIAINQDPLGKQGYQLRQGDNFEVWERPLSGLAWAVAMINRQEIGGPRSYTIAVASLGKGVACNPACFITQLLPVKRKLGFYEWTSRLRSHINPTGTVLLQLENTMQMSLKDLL
Sequence of Cytochrome P450 1A2 (Homo sapiens) (P05177 whole entry, looked up): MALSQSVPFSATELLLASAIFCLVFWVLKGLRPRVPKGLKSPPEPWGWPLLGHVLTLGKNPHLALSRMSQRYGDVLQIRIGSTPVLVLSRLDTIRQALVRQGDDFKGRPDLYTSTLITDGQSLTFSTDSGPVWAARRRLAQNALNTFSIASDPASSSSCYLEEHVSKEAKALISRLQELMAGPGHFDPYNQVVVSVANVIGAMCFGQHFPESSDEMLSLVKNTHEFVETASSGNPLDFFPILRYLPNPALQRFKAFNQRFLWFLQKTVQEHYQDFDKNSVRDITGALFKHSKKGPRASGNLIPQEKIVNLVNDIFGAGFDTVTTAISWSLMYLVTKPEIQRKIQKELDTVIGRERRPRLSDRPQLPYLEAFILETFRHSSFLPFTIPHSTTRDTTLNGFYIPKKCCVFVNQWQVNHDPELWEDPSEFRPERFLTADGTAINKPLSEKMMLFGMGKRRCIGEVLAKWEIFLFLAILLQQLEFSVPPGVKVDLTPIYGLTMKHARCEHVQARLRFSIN
Sequence of 3',5'-cyclic-AMP phosphodiesterase 4B (Homo sapiens) (Q07343 whole entry, looked up): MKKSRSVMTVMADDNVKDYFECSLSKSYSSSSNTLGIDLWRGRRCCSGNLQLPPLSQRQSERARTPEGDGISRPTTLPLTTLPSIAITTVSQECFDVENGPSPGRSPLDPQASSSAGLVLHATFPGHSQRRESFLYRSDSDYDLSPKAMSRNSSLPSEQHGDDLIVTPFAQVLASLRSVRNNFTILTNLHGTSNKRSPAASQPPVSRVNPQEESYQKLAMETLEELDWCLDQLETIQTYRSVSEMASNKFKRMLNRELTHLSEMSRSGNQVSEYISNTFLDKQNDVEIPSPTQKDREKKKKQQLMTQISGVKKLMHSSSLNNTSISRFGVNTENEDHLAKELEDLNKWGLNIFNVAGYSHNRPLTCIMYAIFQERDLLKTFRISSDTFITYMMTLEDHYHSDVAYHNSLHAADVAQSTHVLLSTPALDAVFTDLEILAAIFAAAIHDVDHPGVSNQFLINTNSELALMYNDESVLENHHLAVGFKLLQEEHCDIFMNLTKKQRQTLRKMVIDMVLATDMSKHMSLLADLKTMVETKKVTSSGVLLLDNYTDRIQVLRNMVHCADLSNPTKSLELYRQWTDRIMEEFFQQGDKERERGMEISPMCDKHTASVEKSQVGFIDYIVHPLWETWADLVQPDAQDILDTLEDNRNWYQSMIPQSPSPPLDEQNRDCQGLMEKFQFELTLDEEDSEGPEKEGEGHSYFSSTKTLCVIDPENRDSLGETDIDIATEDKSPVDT
Sequence of Pyruvate kinase PKM (Homo sapiens) (P14618 whole entry, looked up): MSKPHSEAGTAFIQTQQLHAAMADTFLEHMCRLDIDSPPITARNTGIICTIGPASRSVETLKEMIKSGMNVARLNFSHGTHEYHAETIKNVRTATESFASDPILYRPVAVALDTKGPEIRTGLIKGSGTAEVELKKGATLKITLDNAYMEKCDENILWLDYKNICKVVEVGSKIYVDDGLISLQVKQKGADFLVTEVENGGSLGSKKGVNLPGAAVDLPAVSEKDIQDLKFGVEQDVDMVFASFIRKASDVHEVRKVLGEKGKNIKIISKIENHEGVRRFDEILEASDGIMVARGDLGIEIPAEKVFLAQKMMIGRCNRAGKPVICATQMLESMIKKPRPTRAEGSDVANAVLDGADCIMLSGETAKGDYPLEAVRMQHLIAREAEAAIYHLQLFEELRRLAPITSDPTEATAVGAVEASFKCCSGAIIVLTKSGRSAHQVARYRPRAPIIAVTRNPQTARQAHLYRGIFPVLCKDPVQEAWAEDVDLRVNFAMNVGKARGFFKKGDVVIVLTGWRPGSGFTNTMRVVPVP
Sequence of Cytochrome P450 3A4 (Homo sapiens) (P08684 whole entry, looked up): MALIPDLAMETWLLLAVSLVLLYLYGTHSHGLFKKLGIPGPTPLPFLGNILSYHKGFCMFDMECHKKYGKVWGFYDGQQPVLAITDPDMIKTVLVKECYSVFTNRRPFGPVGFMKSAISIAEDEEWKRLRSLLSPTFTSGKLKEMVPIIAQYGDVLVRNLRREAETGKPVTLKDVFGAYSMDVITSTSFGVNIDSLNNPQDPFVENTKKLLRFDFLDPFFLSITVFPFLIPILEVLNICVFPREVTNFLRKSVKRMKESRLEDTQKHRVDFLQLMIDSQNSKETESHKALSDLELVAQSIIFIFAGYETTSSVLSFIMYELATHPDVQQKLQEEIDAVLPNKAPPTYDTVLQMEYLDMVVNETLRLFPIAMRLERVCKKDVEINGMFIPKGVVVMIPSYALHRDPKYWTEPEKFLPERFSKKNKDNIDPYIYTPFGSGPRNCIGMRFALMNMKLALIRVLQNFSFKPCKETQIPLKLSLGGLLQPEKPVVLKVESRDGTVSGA
Sequence of Glucocorticoid receptor (Homo sapiens) (P04150 whole entry, looked up, the tested form may be a part): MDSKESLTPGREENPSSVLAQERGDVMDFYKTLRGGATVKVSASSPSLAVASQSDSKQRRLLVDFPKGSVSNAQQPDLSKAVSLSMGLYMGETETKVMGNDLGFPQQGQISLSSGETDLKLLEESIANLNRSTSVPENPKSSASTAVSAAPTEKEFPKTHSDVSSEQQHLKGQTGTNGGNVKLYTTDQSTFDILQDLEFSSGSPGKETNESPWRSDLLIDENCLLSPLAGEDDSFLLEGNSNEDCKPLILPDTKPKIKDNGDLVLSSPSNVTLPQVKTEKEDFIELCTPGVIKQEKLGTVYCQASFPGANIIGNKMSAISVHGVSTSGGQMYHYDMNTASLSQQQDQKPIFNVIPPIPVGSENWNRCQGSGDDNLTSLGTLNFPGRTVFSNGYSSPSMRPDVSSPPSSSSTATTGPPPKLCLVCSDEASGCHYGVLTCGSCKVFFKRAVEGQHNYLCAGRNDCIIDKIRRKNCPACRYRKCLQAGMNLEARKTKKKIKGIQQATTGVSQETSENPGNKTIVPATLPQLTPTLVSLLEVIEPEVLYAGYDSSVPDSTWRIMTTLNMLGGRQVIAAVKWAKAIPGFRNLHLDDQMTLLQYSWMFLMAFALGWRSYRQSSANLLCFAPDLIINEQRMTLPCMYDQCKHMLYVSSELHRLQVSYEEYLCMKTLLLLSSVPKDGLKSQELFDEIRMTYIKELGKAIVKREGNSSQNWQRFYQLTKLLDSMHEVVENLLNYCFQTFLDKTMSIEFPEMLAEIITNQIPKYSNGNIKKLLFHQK
Sequence of Guanine nucleotide-binding protein G(i) subunit alpha-1 (Homo sapiens) (P63096 whole entry, looked up): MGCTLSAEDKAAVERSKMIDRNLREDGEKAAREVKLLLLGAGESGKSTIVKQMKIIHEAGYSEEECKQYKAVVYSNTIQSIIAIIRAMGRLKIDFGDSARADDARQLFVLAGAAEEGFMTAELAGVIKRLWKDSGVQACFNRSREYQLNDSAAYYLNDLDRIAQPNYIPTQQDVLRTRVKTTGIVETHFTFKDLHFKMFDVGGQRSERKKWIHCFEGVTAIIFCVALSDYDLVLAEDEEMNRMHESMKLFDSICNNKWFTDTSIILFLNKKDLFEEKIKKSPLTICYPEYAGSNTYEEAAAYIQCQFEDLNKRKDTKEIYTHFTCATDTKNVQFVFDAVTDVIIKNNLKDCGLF
Sequence of Muscarinic acetylcholine receptor M1 (Rattus norvegicus) (P08482 whole entry, looked up): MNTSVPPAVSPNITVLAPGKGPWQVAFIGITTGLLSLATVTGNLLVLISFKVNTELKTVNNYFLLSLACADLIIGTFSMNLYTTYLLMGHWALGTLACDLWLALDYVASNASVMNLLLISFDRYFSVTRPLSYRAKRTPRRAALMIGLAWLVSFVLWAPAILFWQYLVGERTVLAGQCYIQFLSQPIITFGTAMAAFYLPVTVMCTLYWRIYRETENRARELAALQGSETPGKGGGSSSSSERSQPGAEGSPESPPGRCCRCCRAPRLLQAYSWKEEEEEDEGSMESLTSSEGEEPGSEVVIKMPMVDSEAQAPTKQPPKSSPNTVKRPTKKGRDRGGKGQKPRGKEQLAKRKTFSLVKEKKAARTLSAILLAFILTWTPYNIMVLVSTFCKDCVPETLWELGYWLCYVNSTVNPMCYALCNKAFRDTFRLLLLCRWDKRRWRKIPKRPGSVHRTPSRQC

Turning to `CN1CCN([C@@H]2Cc3ccccc3Sc3ccc(Cl)cc32)CC1`, the Potency in test [1] is 12.6 µM (active); in [3], over 46 µM; in [4] it was over 46 µM; in test [7] it was 398 nM (active); in test [8] it was 10 µM (active). In test [2] (at 17.2 µM (top of the series) unless noted), the activity, negative = inhibition is 2.01% [at 38 µM]. Moreover, the result in test [5], in test [10], in [11] and in [12] was inactive. Also, the Potency entry in [6] and in [9] was “inactive” in each case.

Consider `CCCCC#Cc1nc(N)c2ncn([C@@H]3O[C@@H](C(=O)NCC)[C@H](O)[C@@H]3O)c2n1`, for which the Potency result in test [1], in [14], in test [15], in test [6], in test [16] and in test [8] was “inactive” in each case. Also, the Potency result in test [9] was “inactive”. In addition, the activity change, negative = inhibition in test [13] is 15.6% [at 38 µM]. Moreover, the Potency in test [3] and in test [4] was over 46 µM in each case. In addition, the molecule was classed as inactive in test [5], in test [10], in test [11] and in test [12].

Turning to `COc1cc([C@H]2c3cc4c(cc3[C@@H](O)[C@@H]3COC(=O)[C@H]23)OCO4)cc(OC)c1OC`, the Potency result in test [1], in test [14], in [15], in test [6], in test [18] and in test [8] was “inactive” each time. In test [9], the Potency result was “inactive”. For the same molecule, the activity change, negative = inhibition in test [13] was -22.1% [at 38 µM]. Further, the values for the activity, negative = inhibition in test [2] (at 17.2 µM (top of the series)) and in test [2] (at 38 µM (top of the series)) were 16.9% and -4.5%, respectively. The call in test [5], in test [10], in test [11] and in test [12] was inactive. The Potency in test [17] was 6.31 µM (active).
